Some test systems named below: RPMI-8226 leukemia; OVCAR-8 ovarian; OVCAR-5 ovarian; OVCAR-4 ovarian; SK-OV-3 ovarian; IGROV1 ovarian; OVCAR-3 ovarian; HS 578T breast; NCI/ADR-RES ovarian; T-47D breast; BT-549 breast; MDA-MB-435 melanoma; SW-620 colon; MCF7 breast; HCT-116 colon; HCC-2998 colon; KM12 colon.
Common to all, as to assay: NCI-60 one-dose screen, 48 h (100 = growth as untreated, 0 = no growth, -100 = all killed)
Settings in all cases: 10 µM

Compounds without any hit were thinned out: in the full panel of roughly 83,000, 20% have a hit.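 A percent growth of 40 corresponds to 60% growth inhibition; 0 means no net growth; -100 means all cells died. Active threshold: below 10.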 A number with no mark means an inactive call. Activity calls are given as the source filed them.

As to `Cn1c(C(N)=O)cc2c1-c1nc(Nc3ccccc3)ncc1CCC2`, the growth with RPMI-8226 leukemia was 53.2%; in the test on OVCAR-8 ovarian, 51%; in the test with OVCAR-5 ovarian it was 36.4%; with OVCAR-4 ovarian, 33.1%; in the test with SK-OV-3 ovarian, 40.2%; in the test with IGROV1 ovarian it was 25.5%. Besides, the growth is 63.5% in the test on OVCAR-3 ovarian; 17.3% in the test with HS 578T breast; 66.3% in the test on NCI/ADR-RES ovarian; 65.1% in the test on T-47D breast; 33.7% with BT-549 breast; 45% with MDA-MB-435 melanoma. In addition, the growth in the test on SW-620 colon was 57.2%; with MCF7 breast, 38.7%; in the test with HCT-116 colon, 25.8%; with HCC-2998 colon, 73.1%; in the test with KM12 colon it was 7.9% (active).
Regarding `CC1(C)OC2=C(CC1Br)C(=O)C(=O)c1ccccc12` (stereo not drawn), the growth is -28.1% (active) with RPMI-8226 leukemia; -46.4% (active) in the test on OVCAR-8 ovarian; -80.5% (active) in the test on OVCAR-5 ovarian; -99.4% (active) in the test with OVCAR-4 ovarian; 77.8% with SK-OV-3 ovarian; -80.2% (active) with IGROV1 ovarian. The growth is -96.5% (active) with OVCAR-3 ovarian; 8.65% (active) in the test with HS 578T breast; -44.7% (active) in the test on NCI/ADR-RES ovarian; -45.4% (active) in the test with T-47D breast; -99.2% (active) with BT-549 breast; -87.4% (active) with MDA-MB-435 melanoma. Moreover, the growth was -81.5% (active) in the test on SW-620 colon; -66.3% (active) in the test with MCF7 breast; -57% (active) in the test on HCT-116 colon; -19.7% (active) in the test with HCC-2998 colon; -93% (active) in the test on KM12 colon.
Take `COc1cc(-c2nn3c(/C=C4/C(=O)Nc5ccccc54)c(-c4ccc(C)cc4)nc3s2)cc(OC)c1OC`: the growth in the test with RPMI-8226 leukemia was 45.4%; with OVCAR-8 ovarian, 46.8%; in the test on OVCAR-5 ovarian it was 85.9%; in the test with OVCAR-4 ovarian, -17.3% (active); in the test with SK-OV-3 ovarian, 79.5%; in the test on IGROV1 ovarian it was 77.4%. Besides, the growth was 43.6% in the test with OVCAR-3 ovarian; -19.4% (active) with HS 578T breast; 41.8% with NCI/ADR-RES ovarian; 63.6% in the test with T-47D breast; 22.8% in the test on BT-549 breast; 33.6% with MDA-MB-435 melanoma. The growth in the test with SW-620 colon is 54.8%; in the test with MCF7 breast, 39.4%; in the test with HCT-116 colon it was 24%; in the test with HCC-2998 colon, 85.1%; in the test on KM12 colon, 51%.
With `Clc1ccc(/C=C2\CCCC3=C2N=C2SC=NN2C3c2ccc(Cl)cc2)cc1` (stereo not drawn), the growth is -12.1% (active) in the test with RPMI-8226 leukemia; 91.4% in the test with OVCAR-8 ovarian; 107% in the test on OVCAR-5 ovarian; 92.1% in the test on OVCAR-4 ovarian; 109% in the test on SK-OV-3 ovarian; 104% in the test with IGROV1 ovarian. Besides, the growth in the test on OVCAR-3 ovarian is 112%; with HS 578T breast, 96.6%; with NCI/ADR-RES ovarian it was 102%; in the test on T-47D breast, 88.2%; in the test with BT-549 breast, 117%; in the test on MDA-MB-435 melanoma, 76.7%. The growth with SW-620 colon was 94.1%; in the test on MCF7 breast it was 23.7%; with HCT-116 colon it was 5.7% (active); in the test on HCC-2998 colon, 77.2%; in the test with KM12 colon, 83.9%.
For `CCCC#CCN(CC)CC`, the growth is 105% in the test with RPMI-8226 leukemia; 100% in the test on OVCAR-8 ovarian; 112% in the test with OVCAR-5 ovarian; 104% in the test on OVCAR-4 ovarian; 107% in the test with SK-OV-3 ovarian; 110% in the test on IGROV1 ovarian. Further, the growth in the test with OVCAR-3 ovarian is 117%; in the test with HS 578T breast, 105%; in the test on NCI/ADR-RES ovarian, 114%; in the test on T-47D breast, 108%; with BT-549 breast, 120%; in the test with MDA-MB-435 melanoma, 95%. The growth in the test on SW-620 colon was 107%; in the test on MCF7 breast, 102%; with HCT-116 colon, 109%; in the test on HCC-2998 colon it was 120%; in the test on KM12 colon, 111%.
For `c1ccc(CP(Cc2ccccc2)c2ccccc2)cc1`, the growth is 92.7% in the test on RPMI-8226 leukemia; 94.8% in the test on OVCAR-8 ovarian; 102% in the test with OVCAR-5 ovarian; 113% in the test with OVCAR-4 ovarian; 100% in the test with SK-OV-3 ovarian; 78.6% with IGROV1 ovarian. Further, the growth in the test with OVCAR-3 ovarian was 112%; in the test with HS 578T breast, 117%; with NCI/ADR-RES ovarian, 101%; with T-47D breast, 116%; in the test with BT-549 breast it was 96.2%; in the test with MDA-MB-435 melanoma it was 75.5%. The growth was 105% in the test with SW-620 colon; 96.7% with MCF7 breast; 100% with HCT-116 colon; 101% in the test with HCC-2998 colon; 103% in the test with KM12 colon.
On to `O=C(Nc1cccc(-n2cc(-c3ccncc3)c(-c3ccc(O)c(Cl)c3)n2)c1)c1cccc(C(F)(F)F)c1`, for which the growth in the test with RPMI-8226 leukemia is 13.4%; in the test on OVCAR-8 ovarian, 18.4%; in the test with OVCAR-5 ovarian, 89.4%; in the test with OVCAR-4 ovarian it was 51.2%; in the test on SK-OV-3 ovarian, 71.2%; in the test with IGROV1 ovarian, 51.6%. Besides, the growth with OVCAR-3 ovarian is 45.1%; in the test on HS 578T breast it was 41.2%; in the test on NCI/ADR-RES ovarian it was 35.1%; in the test with T-47D breast, 15%; in the test with BT-549 breast it was 43.9%; with MDA-MB-435 melanoma, 33.7%. For the same compound, the growth in the test on SW-620 colon is 26.1%; with MCF7 breast it was 13.9%; in the test on HCT-116 colon, 21.7%; in the test on HCC-2998 colon, 25.7%; in the test with KM12 colon it was 20.2%.
Consider `COc1cc(Cl)cc(-c2nn(-c3cccc(NC(=O)c4ccc(Cl)c(Cl)c4)c3)cc2-c2ccncc2)c1`, for which the growth with RPMI-8226 leukemia was 46%; with OVCAR-8 ovarian, 58.4%; in the test on OVCAR-5 ovarian, 79.2%; in the test on OVCAR-4 ovarian, 58.6%; in the test on SK-OV-3 ovarian, 80.1%; in the test on IGROV1 ovarian, 71.6%. The growth in the test on OVCAR-3 ovarian is 53.4%; in the test with HS 578T breast it was 63.6%; in the test with NCI/ADR-RES ovarian it was 61.4%; in the test on T-47D breast, 63.2%; with BT-549 breast, 85.2%; in the test on MDA-MB-435 melanoma, 80.7%. Besides, the growth is 84.2% with SW-620 colon; 57.7% in the test on MCF7 breast; 44.1% with HCT-116 colon; 77.8% in the test on HCC-2998 colon; 62.3% in the test on KM12 colon.
With `Cc1ccc(S(=O)(=O)OCCN(CCOS(=O)(=O)c2ccc(C)cc2)c2c[nH]c(=O)[nH]c2=O)cc1`, the growth with RPMI-8226 leukemia was 100%; with OVCAR-8 ovarian, 103%; in the test with OVCAR-5 ovarian, 102%; in the test with OVCAR-4 ovarian it was 97.9%; in the test on SK-OV-3 ovarian it was 100%; with IGROV1 ovarian, 112%. Besides, the growth is 120% in the test on OVCAR-3 ovarian; 140% with HS 578T breast; 112% with NCI/ADR-RES ovarian; 100% in the test on T-47D breast; 112% with BT-549 breast; 103% with MDA-MB-435 melanoma. Further, the growth is 110% in the test with SW-620 colon; 99.2% with MCF7 breast; 108% in the test on HCT-116 colon; 128% with HCC-2998 colon; 116% in the test with KM12 colon.
